In PubChem BioAssay AID1159580 (chemical genetic matrix, 2015):
Out of some 5,500 compounds screened, about 2,000 (36%) were called active. Not shown: some 18% with an inconclusive outcome. Cut-off read from the data, not from the text of the source: active = normalized growth mostly below about 0.91 (no sharp cut-off); inconclusive = no clear call, values can overlap the other calls; inactive = mostly above about 0.92. Some of the results follow.

Assay: chemical genetic growth profiling, strain panel (AID 1159580);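 note: tested at 20 µM; growth read once vehicle control cultures reached saturation at 30 °C; 1 = growth at the plate median or of vehicle wells; lower values mean less growth of the strain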
Settings: growth OD

Measured: normalized growth

Nc1ncn([C@@H]2O[C@H](CO)[C@@H](O)[C@H]2O)c(=O)n1
inactive: S. cerevisiae deletion strains, locus YJR066W, strain TOR1, active compounds read low 0.948 | S. cerevisiae deletion strains, locus YKL009W, strain mrt4, active compounds read low 1 | S. cerevisiae deletion strains, locus YKL068W, active compounds read low 0.997 | S. cerevisiae deletion strains, locus YKL085W, strain MDH1 (second series), active compounds read low 0.989 | S. cerevisiae deletion strains, locus YKL085W, strain MDH1, active compounds read low 0.989 | S. cerevisiae deletion strains, locus YKL160W, strain elf1, active compounds read low 0.99 | S. cerevisiae deletion strains, locus YKL190W, strain CNB1, active compounds read low 1.01 | S. cerevisiae deletion strains, locus YKR001C, strain vps1, active compounds read low 1.02 | S. cerevisiae deletion strains, locus YKR026C, strain gcn3, active compounds read low 1.07 | S. cerevisiae deletion strains, locus YKR091W, strain srl3, active compounds read low 0.967 | S. cerevisiae deletion strains, locus YLL001W, strain dnm1, active compounds read low 0.952 | S. cerevisiae deletion strains, locus YLL026W, active compounds read low 0.997 | S. cerevisiae deletion strains, locus YLL041C, strain sdh2, active compounds read low 0.989 | S. cerevisiae deletion strains, locus YLR027C, strain aat2, active compounds read low 0.985 | S. cerevisiae deletion strains, locus YLR039C, strain RIC1, active compounds read low 1.01 | S. cerevisiae deletion strains, locus YLR058C, strain SHM2, active compounds read low 1.02 | S. cerevisiae deletion strains, locus YLR102C, strain apc9, active compounds read low 0.993 | S. cerevisiae deletion strains, locus YLR113W, strain HOG1, active compounds read low 0.951 | S. cerevisiae deletion strains, locus YLR221C, strain rsa3, active compounds read low 1.01 | S. cerevisiae deletion strains, locus YLR258W, strain gsy2, active compounds read low 0.992 | S. cerevisiae deletion strains, locus YLR262C, strain YPT6 (second series), active compounds read low 0.955 | S. cerevisiae deletion strains, locus YLR262C, strain YPT6, active compounds read low 1.06 | S. cerevisiae deletion strains, locus YLR268W, strain sec22, active compounds read low 0.99 | S. cerevisiae deletion strains, locus YLR320W, strain mms22, active compounds read low 1 | S. cerevisiae deletion strains, locus YLR330W, strain CHS5, active compounds read low 1 | S. cerevisiae deletion strains, locus YLR342W, strain FKS1 (second series), active compounds read low 1 | S. cerevisiae deletion strains, locus YLR342W, strain FKS1, active compounds read low 0.932 | S. cerevisiae deletion strains, locus YLR357W, strain rsc2, active compounds read low 1.01 | S. cerevisiae deletion strains, locus YLR370C, strain arc18, active compounds read low 0.985 | S. cerevisiae deletion strains, locus YLR371W, strain rom2, active compounds read low 0.994 | S. cerevisiae deletion strains, locus YLR384C, strain iki3, active compounds read low 0.974 | S. cerevisiae deletion strains, locus YLR418C, strain cdc73, active compounds read low 0.973 | S. cerevisiae deletion strains, locus YML016C, strain PPZ1, active compounds read low 1.01 | S. cerevisiae deletion strains, locus YML032C, strain rad52, active compounds read low 0.998 | S. cerevisiae deletion strains, locus YML120C, strain ndi1, active compounds read low 0.986 | S. cerevisiae deletion strains, locus YML124C, strain tub3, active compounds read low 1 | S. cerevisiae deletion strains, locus YMR058W, strain fet3, active compounds read low 0.989 | S. cerevisiae deletion strains, locus YMR078C, strain ctf18, active compounds read low 0.992 | S. cerevisiae deletion strains, locus YMR125W, strain sto1, active compounds read low 0.962 | S. cerevisiae deletion strains, locus YMR129W, active compounds read low 0.996 | S. cerevisiae deletion strains, locus YMR205C, strain PFK2, active compounds read low 0.967 | S. cerevisiae deletion strains, locus YMR223W, strain ubp8, active compounds read low 0.989 | S. cerevisiae deletion strains, locus YMR231W, strain pep5, active compounds read low 0.985 | S. cerevisiae deletion strains, locus YMR307W, strain GAS1, active compounds read low 0.982 | S. cerevisiae deletion strains, locus YNL067W, strain RPL9B, active compounds read low 1.02 | S. cerevisiae deletion strains, locus YNL071W, strain lat1, active compounds read low 1.01 | S. cerevisiae deletion strains, locus YNL153C, strain GIM3, active compounds read low 1.04 | S. cerevisiae deletion strains, locus YNL183C, strain NPR1, active compounds read low 0.935 | S. cerevisiae deletion strains, locus YNL209W, strain ssb2, active compounds read low 0.997 | S. cerevisiae deletion strains, locus YNL233W, strain BNI4, active compounds read low 1.03 | S. cerevisiae deletion strains, locus YNL248C, strain rpa49, active compounds read low 0.951 | S. cerevisiae deletion strains, locus YNL250W, strain rad50, active compounds read low 1.01 | S. cerevisiae deletion strains, locus YNL271C, strain bni1, active compounds read low 1 | S. cerevisiae deletion strains, locus YNL298W, strain CLA4, active compounds read low 1 | S. cerevisiae deletion strains, locus YNL307C, strain MCK1, active compounds read low 0.998 | S. cerevisiae deletion strains, locus YNL322C, strain KRE1 (second series), active compounds read low 0.978 | S. cerevisiae deletion strains, locus YNL322C, strain KRE1, active compounds read low 1.01 | S. cerevisiae deletion strains, locus YNR049C, strain mso1, active compounds read low 0.968 | S. cerevisiae deletion strains, locus YNR052C, strain pop2, active compounds read low 0.993 | S. cerevisiae deletion strains, locus YOL006C, strain TOP1, active compounds read low 1.07 | S. cerevisiae deletion strains, locus YOL012C, strain htz1 0.991 | S. cerevisiae deletion strains, locus YOL147C, strain pex11, active compounds read low 1 | S. cerevisiae deletion strains, locus YOR001W, strain rrp6, active compounds read low 0.976 | S. cerevisiae deletion strains, locus YOR061W, strain CKA2, active compounds read low 1.02 | S. cerevisiae deletion strains, locus YOR069W, strain VPS5, active compounds read low 1.01 | S. cerevisiae deletion strains, locus YOR070C, strain gyp1, active compounds read low 0.99 | S. cerevisiae deletion strains, locus YOR080W, strain dia2, active compounds read low 0.967 | S. cerevisiae deletion strains, locus YOR083W, strain WHI5, active compounds read low 0.968 | S. cerevisiae deletion strains, locus YOR106W, strain vam3, active compounds read low 0.959 | S. cerevisiae deletion strains, locus YOR136W, strain idh2, active compounds read low 1 | S. cerevisiae deletion strains, locus YOR144C, strain elg1, active compounds read low 0.99 | S. cerevisiae deletion strains, locus YOR184W, strain ser1, active compounds read low 0.996 | S. cerevisiae deletion strains, locus YOR231W, strain MKK1, active compounds read low 0.974 | S. cerevisiae deletion strains, locus YOR265W, strain rbl2, active compounds read low 0.989 | S. cerevisiae deletion strains, locus YOR270C, strain vph1, active compounds read low 0.958 | S. cerevisiae deletion strains, locus YOR290C, strain snf2, active compounds read low 1.01 | S. cerevisiae deletion strains, locus YOR316C, strain cot1, active compounds read low 0.997 | S. cerevisiae deletion strains, locus YPL051W, strain arl3, active compounds read low 0.992 | S. cerevisiae deletion strains, locus YPL078C, strain atp4, active compounds read low 0.958 | S. cerevisiae deletion strains, locus YPL106C, strain sse1, active compounds read low 0.978 | S. cerevisiae deletion strains, locus YPL240C, strain hsp82, active compounds read low 0.986 | S. cerevisiae deletion strains, locus YPL241C, strain CIN2, active compounds read low 1.01 | S. cerevisiae deletion strains, locus YPL256C, strain CLN2, active compounds read low 0.975 | S. cerevisiae deletion strains, locus YPR119W, strain clb2, active compounds read low 0.99 | S. cerevisiae deletion strains, locus YPR141C, strain kar3, active compounds read low 0.99 | S. cerevisiae deletion strains, locus YPR163C, strain tif3, active compounds read low 0.998 | S. cerevisiae deletion strains, locus YPR167C, strain met16, active compounds read low 0.994 | S. cerevisiae deletion strains, strain wtn01, active compounds read low 1.01 | S. cerevisiae strains, strain wild type, active compounds read low 1.01
